In the supplement of paper PMC7156485:

System: TDF
Test: H1.0 immunofluorescence intensity relative to DMSO (% of DMSO); higher = stronger H1.0 induction, active = 120 or more
Conditions: concentration: 10 µM; 24 h
Procedure, shortened: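 For HCC1569 and TDF cells, compounds at 10 µM were applied for 24 h at 37 °C in triplicate in 384-well plates. Cells were fixed in 3.7% formaldehyde, stained for H1.0 and with DAPI, and imaged at ×10 over six fields per well. The endpoint, H1.0 nuclear intensity or cell number, is shown as percent of the plate control using the median of replicates. Positional effects were smoothed for HCC1569 only.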
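Also: TDF is a line of transformed human dermal fibroblasts of mesenchymal origin.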

H1.0 immunofluorescence intensity, inactive:
O=C(O)c1ccccc1Nc1cccc(OCc2ccc3ccccc3n2)c1 91.5
C#CC1(O)CCC2C3CCC4=CC(=O)CCC4C3CCC21CC (stereo unspecified) [Levonorgestrel] 99.8
CC1=C2C(=COC(C)C2C)C(=O)C(C(=O)O)=C1O (stereo unspecified) [Citrinin] 101
Br.CN1CCc2cc(O)c(O)cc2C(c2ccccc2)C1 (stereo unspecified) 89.8
O=C([O-])CCC(NC(=O)c1ccccc1C(=O)[O-])C(=O)[O-].[Na+].[Na+].[Na+] [Phthalamoyl-L-glutamic acid trisodium] 89.2
O=C1CCc2cc(OCCCCc3nnnn3C3CCCCC3)ccc2N1 [Cilostazol] 90.2
CN(C)CCOC(C)(c1ccccc1)c1ccccn1.O=C(O)CCC(=O)O (stereo unspecified) [Doxylamine succinate] 97.5
COc1ccc(CCN(C)CCc2ccc(OC)c(OC)c2)cc1OC.Cl [YS-035 hydrochloride] 96.6
CCCN(CCC)CC1CCCCN1CCNC(=O)N1c2ccccc2C(=O)Nc2cccnc21 (stereo unspecified) 87.8
CCN(CC)C(C)C(=O)N1c2ccccc2Sc2ccccc21.Cl (stereo not drawn) [10-(alpha-Diethylaminopropionyl)-phenothiazine hydrochloride] 98.5
CCN(CC)C(=O)C(C#N)=Cc1cc(O)c(O)c([N+](=O)[O-])c1 [Entacapone] 95.3
